Compound activity: PubChem BioAssay, National Center for Advancing Translational Sciences (NCATS)
Shown is part of a subset that was picked to be rich in hits.
Shiga inhibitor: inhibitors of Shiga toxin in Vero cells; Vero cells, Shiga toxin protein synthesis inhibition reporter; inhibition, % at 38.7 µM; 290,000 tested, 9.2% active; AID 2315; in the data active means inhibition mostly above about 28%, no sharp cut-off; inactive means mostly below about 43%
AMA1-RON2 inh: disrupts binding of P. falciparum AMA1 to RON2; AlphaScreen AMA1-biotinylated RON2 peptide binding; Potency, µM (doses to about 58.2 µM), most hits filed as inhibitors; 360,000 tested, 0.2% active; further: nearly all actives have a fitted effect of over 45% in size
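AMA1 (3D7) with his tag at 25 nM final met compounds first, then biotinylated RON2 peptide at 25 nM; detection used donor plus acceptor beads, 10 µg/mL apiece, read by AlphaScreen after 30 min at room temperature.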
AmpC detergent: AmpC beta-lactamase inhibition with detergent present; 370,000 tested, 0.041% active; Potency, µM (series often up to 114 µM), actives largely listed as inhibitors; P00811; AmpC hydrolysis of nitrocefin, absorbance 480 nm, 0.01% Triton; further: nearly all actives have a fitted effect of over 25% in size
Target sequence (P00811 whole entry, looked up): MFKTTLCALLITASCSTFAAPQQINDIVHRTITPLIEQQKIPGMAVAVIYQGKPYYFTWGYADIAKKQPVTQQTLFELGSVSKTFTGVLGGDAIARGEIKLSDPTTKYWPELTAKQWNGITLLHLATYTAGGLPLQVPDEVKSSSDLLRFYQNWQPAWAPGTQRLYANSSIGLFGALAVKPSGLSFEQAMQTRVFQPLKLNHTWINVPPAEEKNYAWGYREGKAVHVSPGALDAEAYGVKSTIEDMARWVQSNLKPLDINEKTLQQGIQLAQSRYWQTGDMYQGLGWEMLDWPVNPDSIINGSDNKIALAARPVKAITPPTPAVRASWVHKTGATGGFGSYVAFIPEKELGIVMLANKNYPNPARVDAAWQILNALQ
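20 mM phosphate pH 7.0 + 0.01% (detergent screen) or 0.0001% Triton X-100; 5.3 nM AmpC reagent; cpd preinc 15 min RT; nitrocefin (800 uM stock) to start; A480 q20 s × 4 min; Activity was normalised to no-enzyme and no-compound control wells.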
CHX counter: counter-screen hit for Shiga toxin inhibitors, cycloheximide. 300,000 tested, 12% active. max response, %. cell reporter, cycloheximide protein synthesis inhibition counterscreen. AID 2314; in the data active means max response mostly above about 13%, no sharp cut-off; inactive means mostly below about 14%; further: read at 38.3 µM for the half of the compounds with a filed dose
SARS PLP yeast: blocks SARS-CoV papain-like protease in a yeast assay; S. cerevisiae expressing SARS-CoV PLpro, growth rescue; Potency, µM (top dose mostly 32.9 µM), actives largely listed as activators; 330,000 tested, 0.19% active; AID 485353; calls by dose curve; further: nearly all actives have a fitted effect of over 55% in size
AmpC inh no detg: blocks E. coli AmpC beta-lactamase in detergent-free assay; AmpC nitrocefin hydrolysis, absorbance 480 nm, 0.0001% Triton; Potency, µM (series often up to 57.1 µM), hits mostly inhibitors; 330,000 tested, 0.52% active; AID 485341; further: nearly all actives have a fitted effect of over 20% in size
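20 mM phosphate pH 7.0 + 0.01% (detergent screen) or 0.0001% Triton X-100; 5.3 nM AmpC reagent; cpd preinc 15 min RT; nitrocefin (800 uM stock) to start; A480 q20 s × 4 min; Activity was normalised to no-enzyme and no-compound control wells.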
A number is an active result; i = inactive; ? = inconclusive; nt = no result given; + = active, no number; [ ] = another dose, or the depositor's remark. Unless noted, the call rests on the fitted dose curve; in most records, active means well fitted curve in the direction sought with a large enough effect; inconclusive means small, poorly fitted or top-dose-only effect, or another doubt; inactive means no such curve, though single readings can be large; an effect the other way counts as inactive or inconclusive.

SMILES	Shiga inhibitor	AMA1-RON2 inh	AmpC detergent	CHX counter	SARS PLP yeast	AmpC inh no detg
Fc1ccccc1CSc1nnc(-c2ccccc2)o1	75	i	i	50	i	i
CN(C)c1ccc(NC(=O)/C=C/c2c(Cl)cccc2Cl)cc1	58.6	?	i	40.7	i	i
O=C(N/N=C/c1ccc[nH]1)c1ccncc1	i	i	?	i	i	i
O=C(O)c1ccc(N=NN2CCCCC2)cc1	i	i	i	53	?	i
CCOc1cc(C(=O)Nc2ccc3c(c2)OCO3)ccc1OC(F)F	i	i	i	23.0	i	i
Cc1ccc(C(=O)CSc2nnc(C)s2)cc1	66	i	i	53	i	i
CCCN(CCC)C(=O)CCS(=O)(=O)c1cccc2nsnc12	i	i	?	i	i	i
COc1ccccc1OCCNC(=O)c1cc(F)c(F)cc1Cl	25	i	i	30	i	i
C/C(=N/NC(=O)c1ccco1)c1ccc(NC(=O)c2ccc(Br)o2)cc1	96	i	i	62	i	i
O=C(Oc1ccccc1)c1cccnc1Oc1ccccc1	i	i	40µM	i	i	i
COc1ccc(N2CCN(C(=O)C3CCN(Cc4nc(-c5ccc(Cl)cc5)oc4C)CC3)CC2)cc1	nt	nt	i	nt	nt	nt
Cc1cc(NC(=O)c2cc(-c3ccccc3)on2)no1	i	i	i	i	i	i
O=C(Nc1ccccc1)c1sc2cc(C(F)(F)F)cnc2c1-c1cccs1	i	i	i	i	i	4.47µM
CCOC(=O)c1sc(N2N=C(C)C(N=Nc3cccc(C)c3)C2=O)nc1C (centres undefined)	i	i	i	i	i	i
CCN1CCN(c2ccc(NC(C)=O)cc2Cl)CC1	i	i	i	i	i	i
CSc1nc2c(c(=O)n1-c1ccc(C)cc1)SCC2	i	i	i	8.6	i	i
CC(Oc1ccccc1)c1ccnc(N)n1 (centres undefined)	i	i	i	21.9	i	i
CCN(C(=O)Cn1c(C(=O)OC)cc2sccc21)c1cccc(C)c1	nt	nt	i	nt	nt	nt
Cc1sc(NC(=O)c2ccco2)nc1-c1ccc2c(c1)CC(C)N2C(=O)C1CC1 (centres undefined)	175	i	i	31	i	i
CCc1ccc(OCc2ccc(C(=O)NCc3ccccn3)o2)cc1	i	i	i	32	i	i
COc1cccc(OC)c1Nc1nc(C)nc2c1nnn2Cc1ccccc1Cl	i	i	i	i	i	i
Cc1ccccc1CSc1nnc(-c2ccncc2)o1	i	i	i	13	i	i[2.29 µM]
O=C(N/N=C\c1ccc(CNS(=O)(=O)c2ccc(Cl)cc2)o1)C(=O)Nc1ccc(Oc2ccccc2)cc1	i	i	i	i	i	i
Cc1ccnc(NC(=O)CNC(=O)c2sc3ccccc3c2Cl)c1	nt	i	?	nt	i	i
Cc1ccccc1-c1nnc(SCC(=O)Nc2cccc(C)c2C)o1	i	i	i	i	i	i
SMILES	Shiga inhibitor	AMA1-RON2 inh	AmpC detergent	CHX counter	SARS PLP yeast	AmpC inh no detg
COc1ccc(CC(=O)Nc2cccc(-c3nnc(-c4cccc(C)c4)o3)c2)cc1OC	52	i	?	46	i	i
COc1ccc(C(=O)NNC(=S)Nc2ccccc2)cc1	i	i	?	41	i	i
O=C1OCCC/C1=C\c1ccc2c(c1)OCO2	i	i	i	i	i	i
Cn1cc(SCC(=O)N2CCOCC2)c2ccccc21	93	i	?	22	i	i
CC1=C(c2ccc(C(C)C)cc2)S(=O)(=O)N=C1N1CCN(c2ccc(F)cc2)CC1	nt	nt	i	nt	nt	nt
Oc1csc(Cc2nc(-c3ccc4ccccc4c3)cs2)n1	59	i	i	38	i	i
CN(C)c1cccc(NC(=O)Cc2ccc(F)cc2)c1	i	i	i	i	i	i
O=C(Nc1ccc(CN2CCCCC2)cc1)c1sc2ccccc2c1Cl	i	i	i	23	i	i
C/C(=C\C(=O)N1CCc2ccccc21)C(=O)O	i	i	?	i	i	i
CCOC(=O)c1ccc(N/C=C/C(=O)c2ccco2)cc1	66	i	i	40	i	i
Cc1ccc(CSc2nc3sc(C)c(C)c3c(=O)n2Cc2ccco2)cc1	i	i	i	i	i	i
COc1ccccc1N1CCN(/N=C/c2ccc(O)c(O)c2)CC1	55	i	i	38	i	i
Cc1ccc(Cl)c(OCC(=O)Nc2ccc3c(c2)OCCO3)c1	112	i	i	52	i	?
O=C(N1CCOCC1)N1CCN(c2nc(-c3ccc(F)cc3)cs2)CC1	i	i	i	i	i	i
C/C(=N\Nc1nc2ccccc2[nH]1)c1ccc(Cl)s1	54	i	i	23	i	i
CNC(=O)c1nn(-c2ccc(C)cc2)ccc1=O	i	i	i	i	i	i
COc1ccc(/C=N/NS(=O)(=O)c2ccc(C)cc2)cc1OC(=O)c1ccccc1	i	i	i	i	nt	nt
O=C(CNC(=O)c1sc2ccccc2c1Cl)NCc1ccccc1	i	i	i	i	?	i
Fc1ccc(Oc2nccc(-c3ccc(Cl)cc3)n2)cc1	36	i	i	26	i	i
CCc1ccc(C(=O)OCC(=O)N2CCCCCC2)cc1	nt	i	i	nt	i	i
Cc1ccc(-c2nc(CN(C)C)cc(CN(C)C)c2O)cc1	i	i	?	i	i	i
CCc1sc(C(=O)Nc2ccsc2C(=O)OC)cc1Br	i	i	i	i	i	i
O=[N+]([O-])c1ccccc1OCCNCc1ccccc1	nt	?	?	16	i	i
COc1c(Cl)cc(Cl)cc1/C=C/C(=O)c1ccc(NC(=O)c2cccs2)cc1	40	i	?	30	i	?
O=[N+]([O-])c1ccc2nc(-c3ccncc3)[nH]c2c1	i	i	i	32	i	i
SMILES	Shiga inhibitor	AMA1-RON2 inh	AmpC detergent	CHX counter	SARS PLP yeast	AmpC inh no detg
CC1=NN(c2ccc(C(=O)O)cc2)C(=O)CC1	44.4	i	i	29.0	i	i
CC(=O)Nc1ccc(-c2csc(NCCc3ccccc3)n2)cc1	i	i	i	21	i	i
COc1cccc(NC(=O)c2nc3ncccn3n2)c1	65.2	i	i	48.4	nt	nt
COc1cc(C2CC(=O)N(Cc3cccc(F)c3)c3ccccc3S2)cc(OC)c1OC (centres undefined)	nt	nt	i	nt	nt	nt
CSc1ccccc1OCc1cc(C(=O)N(C)Cc2ccc(C)o2)no1	79	i	i	54	i	i
CCOc1ccccc1OCCCC(=O)NC1CCCc2ccccc21 (centres undefined)	i	i	i	i	i	i
O=C(N/N=C/c1ccccn1)c1ccccc1	71	i	i	48	i	i
CCOC(=O)c1c(NC(=O)CSc2nnc3c(n2)[nH]c2ccc(F)cc23)sc(C(C)=O)c1C	i	i	?	i	i	i
